From PubChem BioAssay AID624297 (National Center for Advancing Translational Sciences (NCATS), 2012)
Among all 340,000 compounds or so, about 6,200 (1.8%) were called active. Not shown: some 10% with an inconclusive outcome. Calls come from the whole dose curve; as a rule, active = well fitted activation curve with a large enough effect; inconclusive = small, poorly fitted or top-dose-only effect; inactive = no such curve, though single readings can be large or run the other way. Shown is part of a subset that was picked to be rich in actives.

assay: A quantitative high throughput screen for small molecules that induce DNA re-replication in SW480 colon adenocarcinoma cells.; note: nearly all actives have a fitted effect of over 55% in size; for re-replication activation: % of control where 0% means no effect; conditions: Hoechst DNA content imaging, 48 h; series mostly up to 46.1 µM; re-replication activation: at the top concentration
Method in brief: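 First, 250 cells per well were seeded. Next, compound or vehicle (23 nL) was pinned in, plates sat 48 hr at 37 C. Finally Hoechst was added for 40 min before fluorescence scanning.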
Potency is the fitted concentration of half-maximal effect.

Row | SMILES | re-replication activation | Potency
1 | CCC1=Nc2cc(C(=O)NCCCN3CCOCC3)ccc2Sc2ccc(Br)cc21 | 14.9% (inactive) | –
2 | COc1ccc([N+](=O)[O-])cc1NC(=O)COC(=O)/C=C/c1ccco1 | 2.98% (inactive) | –
3 | COc1ccccc1NC(=O)C1CCCN1S(=O)(=O)c1ccc(Cl)cc1 (stereo not drawn) | 12% (inactive) | –
4 | O=C1C(=O)N(c2ccccc2)C(c2ccccc2)C1c1ccccc1 (stereo not drawn) | 0.98% (inactive) | –
5 | COc1ccc(CNc2nc(NCc3ccc(OC)cc3)c3ncn(C4CCCC4)c3n2)cc1 | – | 4.61 µM (active)
6 | COC(=O)c1c(NC(C)=O)sc(C(=O)Nc2ccccc2OC)c1C | -22.9% (inactive) | –
7 | CCn1c(C(O)c2cc(OC)ccc2OC)nc2ccccc21 (stereo not drawn) | -0.993% (inactive) | –
8 | CN1CCOC1c1ccc(C2OCCN2C)cc1 (stereo not drawn) | 0.917% (inactive) | –
9 | COc1ccc(C(=O)COC(=O)c2c(C)noc2C)cc1Cl | -8.23% (inactive) | –
10 | CCCNC(=O)CSc1nc(Cc2ccccc2)nc2ccccc12 | – | 9.2 µM (active)
11 | Cc1ccc(CN(C)CC(=O)Nc2cccc([N+](=O)[O-])c2)o1 | 3.11% (inactive) | –
12 | CCC(=O)NC(=S)Nc1ccc(NC(=O)c2ccco2)c(Cl)c1 | 2.73% (inactive) | –
13 | CC(C)(C)c1ccc(C(=O)NCCn2c(N)c(C#N)c3nc4ccccc4nc32)cc1 | – | 20.6 µM (active)
14 | O=C(C(Cl)Cl)N1CCN(c2ccccn2)CC1 | 2.41% (inactive) | –
15 | COc1ccc(CCOC2OC(CO)C(OC(=O)/C=C/c3ccc(O)c(OC)c3)C(O[C@H]3O[C@@H](C)[C@H](O)[C@@H](O)[C@H]3O)C2O)cc1O (stereo partly drawn) | -2.6% (inactive) | –
16 | COC(=O)c1c(CCl)noc1C(=O)NC(C)C | – | 20.6 µM (active)
17 | CCC(=O)Nc1ccc2nc(C)n(Cc3ccccc3Cl)c(=O)c2c1 | -2.2% (inactive) | –
18 | CCN1CCN(C(c2cccnc2)c2cc(Cl)c3cccnc3c2O)CC1 (stereo not drawn) | – | 20.6 µM (active)
19 | O=C(COC(=O)c1cccnc1Cl)NC(=O)NC1CCCCC1 | -1.97% (inactive) | –
20 | CNC[C@H]1Oc2c(NC(=O)C3CCCCC3)cccc2C(=O)N([C@H](C)CO)C[C@@H]1C | 4.46% [at 9.22 µM] (inactive) | –
21 | CSc1ncnc2c1ncn2CC(=O)C1CCC2C3CCC4=CC(=O)CCC4(C)C3CCC12C (stereo not drawn) | 5.31% (inactive) | –
22 | CC1(C)CC(=O)C(C2c3ccccc3S(=O)(=O)c3ccccc32)C(=O)C1 | – | 4.11 µM (active)
23 | CCn1nc(C(=O)NNS(=O)(=O)c2cc(/C=C/C(=O)O)cc(OC)c2OC)c2ccccc2c1=O | -4.81% (inactive) | –
24 | CC(=O)C[C@H](O)CC(=O)[C@@H]1OC(=O)[C@@H](C)C/C=C\Cc2ccccc21 | -6.79% (inactive) | –
25 | CCC1(C)COC(c2ccc(OC)c(OC)c2)OC1 (stereo not drawn) | -7.45% (inactive) | –
26 | C[C@H]1CN([C@@H](C)CO)C(=O)Cc2cc(NS(C)(=O)=O)ccc2O[C@@H]1CN(C)CC1CC1 | -2.55% (inactive) | –
27 | CC(CNC(=O)Cn1cnc2c(OCc3ccccc3)ncnc21)c1ccccc1 (stereo not drawn) | 0.97% (inactive) | –
28 | CC[C@]12c3[nH]c4cc(CCC(=O)N(C)C)ccc4c3CCN1C(=O)[C@@H](CC(=O)NCCCn1ccnc1)C[C@@H]2C(=O)N1CCN(C(=O)C2CC2)CC1 | 0.558% (inactive) | –
